Most compounds without a hit are left out; they make up all but 2.4% or so of the library.
D2 PAM-1: D2 dopamine receptor (human) potentiation | P14416 | HEK293 T-REx D2, calcium flux, EC20 dopamine potentiation | potentiation, % at 10 µM | actives 0.34% (n = 340,000) | AID 485347;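 active means potentiation over 3 SD above the plate norm, cut at about 30% in these data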; further: 0% is about no effect
Target sequence (P14416 whole entry, looked up): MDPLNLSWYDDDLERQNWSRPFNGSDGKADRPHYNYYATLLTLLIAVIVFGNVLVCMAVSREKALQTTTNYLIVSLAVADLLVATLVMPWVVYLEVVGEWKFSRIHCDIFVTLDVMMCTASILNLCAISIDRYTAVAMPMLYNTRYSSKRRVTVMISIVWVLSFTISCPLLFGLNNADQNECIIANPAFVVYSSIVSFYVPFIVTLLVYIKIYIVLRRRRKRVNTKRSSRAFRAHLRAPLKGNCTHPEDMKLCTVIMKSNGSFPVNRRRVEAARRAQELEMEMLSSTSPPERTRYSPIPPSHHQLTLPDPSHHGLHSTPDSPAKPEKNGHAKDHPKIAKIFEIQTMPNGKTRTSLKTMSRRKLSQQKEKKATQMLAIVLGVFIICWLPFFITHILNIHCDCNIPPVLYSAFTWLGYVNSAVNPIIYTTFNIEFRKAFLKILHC
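Calcium flux readout, no-wash dye, 1 read/s. Inducible HEK293 Trex D2 line, overnight 30 C. Compound alone 180 s (agonist flags), then EC20 dopamine, another 180 s to score potentiation.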
D2 PAM-2: potentiates the human D2 dopamine receptor allosterically. AID 624464. P14416. actives 0.23% (n = 360,000). DiscoveRx D2 beta-arrestin cells, luminescence, 90 min; 100% = 57 uM dopamine signal. potentiation, % (no concentration beside the values); in the data active means potentiation above about 50%; inconclusive means mostly about 30% to 49%
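D2 cells co-treated with compound plus 50 nM dopamine (EC20) for 90 min at 37 deg C to detect potentiation. Beta-arrestin recruitment was read as enzyme-fragment luminescence after 1 h at ambient temperature. Full response was set by 57 uM dopamine.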
D2 antagonist: antagonists of human D2 dopamine receptor | HEK293 TREx D2 cells, calcium flux, dopamine EC80 | inhibition, % at 10 µM | actives 2% (n = 340,000) | P14416; in the data active means inhibition above about 30%; inactive means below that, where a call was filed; further: 0% is about no effect
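Read-out: kinetic calcium fluorescence (1 cycle/s) in inducible HEK293 T-REx D2 cells after an EC80 dopamine addition that followed 180 s compound preincubation. Loss of the dopamine response indicates antagonism.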
D2 ag-1: activates the human D2 dopamine receptor; P14416; DiscoveRx PathHunter D2 beta-arrestin, luminescence, 90 min; 100% = 57 uM dopamine signal; activation, % (test concentration not listed); actives 0.084% (n = 360,000); AID 624465; in the data active means activation above about 40%; inconclusive means between about 15% and that limit
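Agonist mode: compounds alone added to overnight-plated D2 PathHunter cells for 90 min at 37 C, with 57 uM final dopamine (EC100) defining full response. Beta-arrestin recruitment detected by chemiluminescent reagent, read after 1 h at ambient temperature.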
D2 ag-2: activates the human D2 dopamine receptor | P14416 | HEK293 T-REx D2 cells, calcium flux agonist mode | activation, % at 2 µM | actives 0.53% (n = 340,000);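 active means activation over 3 SD above normal in the single-dose calcium agonist read, cut at about 30% in these data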; further: 0% is about no effect
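In this primary screen, compounds producing a positive calcium signal within 180 s of addition to tetracycline-induced, force-coupled HEK293 Trex D2 cells are flagged; cells are dye-loaded with a no-wash calcium kit beforehand.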
D3 arrestin ag: D3 receptor agonism confirmed, beta-arrestin readout; shares compounds with D2 ag-2; DiscoveRx D3 beta-arrestin cells, luminescence, 90 min; Potency, µM (titrated, usually from 76.9 µM), for inactives: at the top dose activation, most hits filed as activators; actives 4% (n = 2,300);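 further: potency means the concentration at half of the fitted maximal effect; 100% = dopamine control response; nearly all actives have a fitted effect of over 70% in size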
D2 ag-3: activates human D2 dopamine receptor in D3 counterscreen; DiscoveRx PathHunter D2 beta-arrestin, luminescence, 90 min; response scale: percent relative to full dopamine signal; AID 720507; Potency, µM (highest dose often 76.9 µM), for the others: at the highest dose activation, usual class: activators; actives 5.9% (n = 2,300); shares compounds with D2 ag-2; further: potency means the concentration at half of the fitted maximal effect; % of control where 0% means no effect; nearly all actives have a fitted effect of over 70% in size
Numbers without * were called inactive; ? = inconclusive; . = no result shown. Unless noted, the call rests on the fitted dose curve; in most records, active means well fitted activation curve with a large enough effect; inconclusive means small, poorly fitted or top-dose-only effect; inactive means flat fitted curve, though single readings scatter.

SMILES	D2 PAM-1	D2 PAM-2	D2 antagonist	D2 ag-1	D2 ag-2	D3 arrestin ag	D2 ag-3
CCCSc1oc(-c2cccs2)nc1S(=O)(=O)c1ccc(Cl)cc1	24	.	.	.	1	.	.
O=C(c1ccco1)N1CCN(Cc2csc(-c3ccccc3Cl)n2)CC1	-25	-37	14	0	41*	-3%	7%
O=C(CCN1CCN(c2ccccc2)CC1)N/N=C/c1ccccc1OC(F)F	-22	9	88*	?	75*	-5%	?
COc1ccc(OCc2cc(C(=O)N(C)CC3CCCCO3)no2)c(Cl)c1 (centres undefined)	-5	-14	2	-4	-1	.	.
O=C(NCCN1CCN(c2ccccc2F)CC1)c1ccc2nc3ccccc3c(=O)n2c1	-28	-10	57*	5	67*	28%	?
O=C(CCN1CCCC1Cc1ccccc1)c1ccc2c(c1)OCCO2 (centres undefined)	-28	-18	109*	7	82*	?	?
CCOC(=O)C1(CCOc2ccccc2)CCN(Cc2cccn2-c2ncccn2)CC1	3	-7	-8	1	0	-8%	3%
COc1cccc2cc(C(=O)NCc3ccccc3)c(=N)oc12	-3	0	5	-6	-1	.	.
COc1ccc(C2c3ccc4ccccc4c3Oc3ncn(CCCO)c(=N)c32)cc1OC (centres undefined)	.	-4	.	-1	.	2%	4%
O=C(CN1CCN(c2ccccc2F)CC1)Nc1ccccc1F	-22	-35	-1	1	22	-9%	0%
COC(=O)CN1C(=O)CSc2ccc(S(=O)(=O)Nc3c(C)cc(C)cc3C)cc21	5	.	.	.	0	.	.
CC1CCN(CCCCOc2ccc([N+](=O)[O-])cc2)CC1	-19	-16	2	-1	0	.	.
CN(C)c1oc(-c2ccc(COc3ccccc3)o2)nc1C#N	9	.	.	.	-1	.	.
COCCN(C(=O)C1CCN(C(=O)c2ccccc2C)CC1)c1c(N)n(CC(C)C)c(=O)[nH]c1=O	5	-4	-6	0	0	-1%	-2%
CCOC(=O)Cc1csc(NC(=O)CN2CCN(c3ccccc3)CC2)n1	9	6	15	6	5	10%	26%
CN(CCNC(=O)c1ccc(CS(=O)(=O)c2ccc(Br)cc2)o1)CCc1ccccc1	-25	-13	24	-2	53*	-21%	14%
CC(NC(=O)CSc1nc(-c2cccc(Cl)c2)nc2cc(=O)[nH]n12)c1nc2ccccc2n1C (centres undefined)	16	.	.	.	0	.	.
COc1cccc2sc(N3CCN(C(=O)c4ccc([N+](=O)[O-])o4)CC3)nc12	-8	21	-2	10	1	.	.
COc1ccccc1CNC(=O)CCCN1C(=O)CSc2c1c(C)nn2-c1ccccc1	-12	.	.	.	.	.	.
CS(=O)(=O)Nc1ccccc1C(=O)Nc1cc(Cl)cc(Cl)c1	3	-6	-1	-2	7	19%	23%
COc1ccc(C2CC(c3ccccc3)n3nnnc3N2)cc1 (centres undefined)	4	-6	-2	-2	1	.	.
CC(C)(C)c1ccc(S(=O)(=O)NCc2ccc3c(c2)CCN3C(=O)c2ccccc2)cc1	9	.	.	.	.	.	.
CC(OC(=O)CNC(=O)c1ccc(Br)cc1)C(=O)NC1CCCCC1C (centres undefined)	-7	-11	3	-5	0	-1%	0%
O=C(Nc1cccc(C(F)(F)F)c1)N1CCC(CN2CCCCCC2)CC1	2	.	.	.	1	.	.
Cc1cccc(NC(=O)c2ccc(Cn3nc(N4CCN(c5ccccc5)CC4)ccc3=O)o2)c1C	-4	.	.	.	0	.	.
SMILES	D2 PAM-1	D2 PAM-2	D2 antagonist	D2 ag-1	D2 ag-2	D3 arrestin ag	D2 ag-3
CCN(CC)S(=O)(=O)c1ccc2c(c1)c(=O)c(C(=O)NCc1ccccc1Cl)cn2C	9	.	.	.	0	.	.
O=C(CCc1nnc2n(Cc3ccc(Cl)cc3)c(=O)c3ccccc3n12)N1CCN(c2ccccn2)CC1	-2	-5	-19	5	-1	.	.
CC(C)c1c(C(=O)N/N=C/c2ccc3c(c2)OCO3)nnn1-c1nonc1N	10	-3	10	2	0	.	.
Cc1ccccc1-c1ccc(/C=C2/SC(N3CCOCC3)=NC2=O)o1	-34	?	83*	49*	73*	-6%	?
CCOc1ccc(C(=O)NCCn2cc(SCC(=O)Nc3ccccc3)c3ccccc32)cc1	17	.	.	.	2	.	.
O=C(Nc1ccccc1C(F)(F)F)C(O)(c1ccccc1)C1CCCCC1 (centres undefined)	-8	-10	3	-3	1	-12%	-2%
COc1ccc(N2CCN(C(=O)c3c(C)oc4ncn(CC(C)C)c(=O)c34)CC2)cc1	2	.	.	.	0	.	.
COc1ccc(N2CCN(CCCNS(=O)(=O)c3ccc4c(c3)oc(=O)n4C)CC2)cc1	-18	-11	30	2	19	9%	14%
Fc1cc(F)cc(Nc2nc(Cl)nc(NC3CCCC3)n2)c1	-5	.	-4	.	-1	-6%	0%
O=C(CN1CCc2ccccc2C1)Nc1ccccc1F	-17	1	64*	?	47*	?	23%
COC(=O)Cn1c2ccc(F)cc2c2nc(C)sc21	-24	-7	-6	-4	38*	7%	-2%
CCN(CC)c1nc2ccccc2nc1C(=O)Nc1ccc(C(C)=O)cc1	1	.	.	.	1	.	.
COc1ccc(-c2cn3nc(SCC(=O)Nc4ccc(C)c(Cl)c4)ccc3n2)cc1	-6	.	.	.	0	.	.
O=CNc1ccccc1	-8	-14	-8	2	0	-4%	-2%
Cc1ccc2[nH]c(=O)c(CN(C(=O)c3cccc([N+](=O)[O-])c3)C(C)C)cc2c1	-34	-3	-4	0	50*	-4%	0%
Cc1ccc2c(c1)N(C(=O)N1CCC(C(=O)NCCc3ccc(Cl)cc3)CC1)CC(C)O2 (centres undefined)	6	.	.	.	-1	.	.
Cc1ccccc1[C@@H](NC(=O)OC(C)(C)C)C(=O)OC(C)(C)C	5	-6	-7	-4	-1	-12%	2%
Cc1c(Cl)cccc1NC(=O)Nc1ccc2snnc2c1	16	.	.	.	.	.	.
